The values below come from ChEMBL document CHEMBL2218924, “A broad activity screen in support of a chemogenomic map for kinase signalling research and drug discovery” (Biochem J, 2013).

As a reminder, the residual activity is the signal under treatment as a percentage of the control signal.

Assay [1] addresses T1, Ephrin type-B receptor 2 (Homo sapiens) (UniProt P29323).
T1 sequence (whole entry): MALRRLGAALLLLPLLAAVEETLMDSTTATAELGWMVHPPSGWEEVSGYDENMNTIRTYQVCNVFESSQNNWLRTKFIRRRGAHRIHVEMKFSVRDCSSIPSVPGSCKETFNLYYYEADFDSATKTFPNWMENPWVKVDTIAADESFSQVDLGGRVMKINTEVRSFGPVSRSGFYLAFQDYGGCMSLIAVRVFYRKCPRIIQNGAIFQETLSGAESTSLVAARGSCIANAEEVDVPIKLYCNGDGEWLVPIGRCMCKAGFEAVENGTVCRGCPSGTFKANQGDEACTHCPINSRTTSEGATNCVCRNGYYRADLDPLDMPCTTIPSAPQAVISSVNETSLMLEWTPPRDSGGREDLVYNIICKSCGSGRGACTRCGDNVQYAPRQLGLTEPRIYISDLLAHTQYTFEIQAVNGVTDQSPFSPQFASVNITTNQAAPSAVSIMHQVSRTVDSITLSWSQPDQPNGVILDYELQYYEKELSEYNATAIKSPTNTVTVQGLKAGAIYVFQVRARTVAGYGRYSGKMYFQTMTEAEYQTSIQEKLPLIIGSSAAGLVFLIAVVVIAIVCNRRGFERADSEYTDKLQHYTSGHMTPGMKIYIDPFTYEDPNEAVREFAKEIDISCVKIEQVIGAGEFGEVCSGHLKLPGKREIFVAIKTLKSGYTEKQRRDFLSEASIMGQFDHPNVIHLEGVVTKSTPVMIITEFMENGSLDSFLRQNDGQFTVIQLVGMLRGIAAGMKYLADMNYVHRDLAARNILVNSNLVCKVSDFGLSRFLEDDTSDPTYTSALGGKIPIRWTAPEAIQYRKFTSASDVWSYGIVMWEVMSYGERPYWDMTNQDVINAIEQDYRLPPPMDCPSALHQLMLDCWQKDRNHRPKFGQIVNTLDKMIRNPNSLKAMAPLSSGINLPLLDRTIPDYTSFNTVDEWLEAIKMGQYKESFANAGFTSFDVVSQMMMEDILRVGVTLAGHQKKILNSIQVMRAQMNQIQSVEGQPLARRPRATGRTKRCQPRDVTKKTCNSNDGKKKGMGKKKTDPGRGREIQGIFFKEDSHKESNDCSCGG
As to conditions: at 1 µM; call rule not given here.

In assay [2] the target is T1, Ephrin type-B receptor 2 (Homo sapiens). The following applies: at 10 µM.
Assay [3] concerns the target T2, Ephrin type-B receptor 3 (Homo sapiens) (UniProt P54753).
T2 sequence (whole entry): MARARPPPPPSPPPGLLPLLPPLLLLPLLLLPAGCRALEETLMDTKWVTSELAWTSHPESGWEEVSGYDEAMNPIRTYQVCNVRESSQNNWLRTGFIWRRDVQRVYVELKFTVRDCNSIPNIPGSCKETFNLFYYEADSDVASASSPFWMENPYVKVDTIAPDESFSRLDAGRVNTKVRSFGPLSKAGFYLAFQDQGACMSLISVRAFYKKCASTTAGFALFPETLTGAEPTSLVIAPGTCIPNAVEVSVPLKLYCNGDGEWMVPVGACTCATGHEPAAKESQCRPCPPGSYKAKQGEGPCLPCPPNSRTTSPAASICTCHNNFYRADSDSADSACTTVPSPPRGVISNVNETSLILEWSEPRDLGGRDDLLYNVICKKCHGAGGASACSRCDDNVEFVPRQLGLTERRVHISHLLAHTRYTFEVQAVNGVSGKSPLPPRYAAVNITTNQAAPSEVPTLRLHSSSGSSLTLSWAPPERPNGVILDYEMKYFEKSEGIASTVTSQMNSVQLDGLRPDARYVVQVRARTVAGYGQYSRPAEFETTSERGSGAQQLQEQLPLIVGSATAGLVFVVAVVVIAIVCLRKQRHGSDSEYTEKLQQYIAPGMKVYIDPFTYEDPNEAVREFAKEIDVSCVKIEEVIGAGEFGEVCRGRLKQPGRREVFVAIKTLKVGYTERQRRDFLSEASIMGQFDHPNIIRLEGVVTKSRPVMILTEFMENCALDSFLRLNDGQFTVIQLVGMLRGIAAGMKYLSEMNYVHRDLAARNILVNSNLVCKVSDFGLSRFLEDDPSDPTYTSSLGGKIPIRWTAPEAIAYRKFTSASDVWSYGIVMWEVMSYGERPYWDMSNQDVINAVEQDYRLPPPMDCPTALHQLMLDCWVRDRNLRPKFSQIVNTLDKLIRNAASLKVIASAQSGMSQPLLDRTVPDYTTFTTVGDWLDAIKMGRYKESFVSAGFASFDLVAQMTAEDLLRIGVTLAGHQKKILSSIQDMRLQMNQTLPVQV
As to conditions: at 1 µM.

For assay [4], the target named is T2, Ephrin type-B receptor 3 (Homo sapiens). The following applies: at 10 µM.
For assay [5], the target named is T3, Ephrin type-B receptor 4 (Homo sapiens) (UniProt P54760).
T3 sequence (whole entry): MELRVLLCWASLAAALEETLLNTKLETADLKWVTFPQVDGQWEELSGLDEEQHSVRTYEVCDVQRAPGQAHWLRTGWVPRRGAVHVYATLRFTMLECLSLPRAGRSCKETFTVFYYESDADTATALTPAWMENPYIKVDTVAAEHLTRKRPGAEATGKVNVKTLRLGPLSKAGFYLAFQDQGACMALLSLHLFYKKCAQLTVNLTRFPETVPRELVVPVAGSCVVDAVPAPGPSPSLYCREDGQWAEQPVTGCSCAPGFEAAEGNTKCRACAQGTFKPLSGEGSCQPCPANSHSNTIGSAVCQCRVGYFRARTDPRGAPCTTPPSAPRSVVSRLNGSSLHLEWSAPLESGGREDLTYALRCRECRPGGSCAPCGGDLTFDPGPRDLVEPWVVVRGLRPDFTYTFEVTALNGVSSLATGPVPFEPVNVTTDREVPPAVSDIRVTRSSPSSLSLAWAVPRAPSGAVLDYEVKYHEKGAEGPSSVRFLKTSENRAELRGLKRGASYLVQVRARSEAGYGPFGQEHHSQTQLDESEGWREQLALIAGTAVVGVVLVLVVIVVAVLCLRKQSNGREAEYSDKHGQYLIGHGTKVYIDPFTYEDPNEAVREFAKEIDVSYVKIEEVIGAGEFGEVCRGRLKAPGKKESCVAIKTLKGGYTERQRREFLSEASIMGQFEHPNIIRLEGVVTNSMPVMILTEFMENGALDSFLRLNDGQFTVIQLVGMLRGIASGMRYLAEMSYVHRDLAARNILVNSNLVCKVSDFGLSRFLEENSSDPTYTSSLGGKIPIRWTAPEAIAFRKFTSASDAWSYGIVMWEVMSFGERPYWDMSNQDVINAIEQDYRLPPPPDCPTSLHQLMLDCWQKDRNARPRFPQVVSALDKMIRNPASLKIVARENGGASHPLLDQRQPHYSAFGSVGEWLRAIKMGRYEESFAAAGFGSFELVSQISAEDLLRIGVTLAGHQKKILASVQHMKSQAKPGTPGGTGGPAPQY
The following applies: at 1 µM.

Assay [6] deals with T3, Ephrin type-B receptor 4 (Homo sapiens). As to conditions: at 10 µM.
Assay [7] has as its target Receptor tyrosine-protein kinase erbB-4 (Homo sapiens) (UniProt Q15303). As to conditions: at 1 µM.
Assay [8] shares this target. The following applies: at 10 µM.
In assay [9] the target is Focal adhesion kinase 1 (Homo sapiens) (UniProt Q05397). As to conditions: at 1 µM.
Chain of Focal adhesion kinase 1 (Homo sapiens) (Q05397 2-1052 limits assumed): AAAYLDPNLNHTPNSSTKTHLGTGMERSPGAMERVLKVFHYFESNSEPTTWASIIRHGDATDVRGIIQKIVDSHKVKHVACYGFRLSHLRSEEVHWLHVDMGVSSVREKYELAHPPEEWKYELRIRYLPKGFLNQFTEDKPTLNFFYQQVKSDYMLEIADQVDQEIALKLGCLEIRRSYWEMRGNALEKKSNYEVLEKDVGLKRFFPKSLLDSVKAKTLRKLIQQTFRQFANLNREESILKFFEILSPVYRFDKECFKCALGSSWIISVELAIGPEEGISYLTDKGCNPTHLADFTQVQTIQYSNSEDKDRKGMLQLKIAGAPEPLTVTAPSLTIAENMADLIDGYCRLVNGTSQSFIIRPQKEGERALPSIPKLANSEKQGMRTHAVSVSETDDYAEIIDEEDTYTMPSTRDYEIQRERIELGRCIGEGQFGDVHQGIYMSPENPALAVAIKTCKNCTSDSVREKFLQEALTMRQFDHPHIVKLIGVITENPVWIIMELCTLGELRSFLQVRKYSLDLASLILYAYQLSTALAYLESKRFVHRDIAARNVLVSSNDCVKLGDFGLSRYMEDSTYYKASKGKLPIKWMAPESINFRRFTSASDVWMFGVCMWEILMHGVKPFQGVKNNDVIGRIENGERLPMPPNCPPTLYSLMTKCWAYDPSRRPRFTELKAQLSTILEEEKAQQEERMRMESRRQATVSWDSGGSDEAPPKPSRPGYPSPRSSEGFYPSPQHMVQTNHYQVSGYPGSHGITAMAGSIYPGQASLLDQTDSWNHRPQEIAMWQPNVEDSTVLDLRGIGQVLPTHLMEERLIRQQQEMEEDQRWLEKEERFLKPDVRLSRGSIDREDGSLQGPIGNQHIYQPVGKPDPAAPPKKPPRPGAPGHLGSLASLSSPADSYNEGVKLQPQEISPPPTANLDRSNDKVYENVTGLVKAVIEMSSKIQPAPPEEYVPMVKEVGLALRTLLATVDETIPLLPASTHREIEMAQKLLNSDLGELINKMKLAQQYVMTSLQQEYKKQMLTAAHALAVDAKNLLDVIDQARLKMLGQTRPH

Chain of Receptor tyrosine-protein kinase erbB-4 (Homo sapiens) (Q15303 whole entry): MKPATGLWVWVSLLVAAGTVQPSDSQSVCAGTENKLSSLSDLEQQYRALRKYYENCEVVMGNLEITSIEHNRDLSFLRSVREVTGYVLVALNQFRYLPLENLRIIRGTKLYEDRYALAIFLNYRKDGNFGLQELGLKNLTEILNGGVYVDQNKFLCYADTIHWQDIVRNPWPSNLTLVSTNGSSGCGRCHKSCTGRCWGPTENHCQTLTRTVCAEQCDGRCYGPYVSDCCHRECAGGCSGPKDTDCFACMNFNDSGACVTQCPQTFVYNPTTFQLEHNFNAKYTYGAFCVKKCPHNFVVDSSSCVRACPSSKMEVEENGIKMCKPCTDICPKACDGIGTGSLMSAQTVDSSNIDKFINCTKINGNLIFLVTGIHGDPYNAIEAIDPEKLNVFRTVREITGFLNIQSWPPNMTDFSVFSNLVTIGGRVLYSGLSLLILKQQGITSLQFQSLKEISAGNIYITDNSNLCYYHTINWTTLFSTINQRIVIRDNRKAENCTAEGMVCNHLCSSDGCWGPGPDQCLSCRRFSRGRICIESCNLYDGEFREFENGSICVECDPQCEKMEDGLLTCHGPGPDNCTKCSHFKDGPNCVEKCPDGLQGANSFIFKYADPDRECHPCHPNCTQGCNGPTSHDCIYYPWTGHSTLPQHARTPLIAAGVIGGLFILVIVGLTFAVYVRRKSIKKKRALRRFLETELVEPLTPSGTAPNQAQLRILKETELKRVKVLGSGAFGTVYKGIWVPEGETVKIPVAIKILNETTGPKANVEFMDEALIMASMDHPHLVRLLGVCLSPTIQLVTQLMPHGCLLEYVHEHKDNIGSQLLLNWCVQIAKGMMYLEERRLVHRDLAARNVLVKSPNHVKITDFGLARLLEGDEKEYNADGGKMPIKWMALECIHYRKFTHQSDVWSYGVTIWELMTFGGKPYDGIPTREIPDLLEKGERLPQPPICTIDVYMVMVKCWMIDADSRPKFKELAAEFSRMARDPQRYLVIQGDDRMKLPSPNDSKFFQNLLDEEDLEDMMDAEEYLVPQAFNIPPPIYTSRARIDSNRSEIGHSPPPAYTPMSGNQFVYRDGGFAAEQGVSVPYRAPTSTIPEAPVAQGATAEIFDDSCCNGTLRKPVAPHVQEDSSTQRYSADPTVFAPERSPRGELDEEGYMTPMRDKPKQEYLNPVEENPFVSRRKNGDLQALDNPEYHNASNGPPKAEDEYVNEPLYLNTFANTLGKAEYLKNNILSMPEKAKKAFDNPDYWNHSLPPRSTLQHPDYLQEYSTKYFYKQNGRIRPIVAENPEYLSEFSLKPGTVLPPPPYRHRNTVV

For the molecule `O=C1Nc2ccccc2/C1=C1/Nc2ccccc2/C1=N\OCCC(O)CO` (centres undefined), the residual activity was 82% in assay [1]; 12% in assay [2]; 117% (inactive) in [3]; 112% in assay [4]; 49% in assay [5]; 4% in assay [6]. Besides, the residual activity turned out to be 107% in assay [7], 105% in [8] and 16% in assay [9].
